# The full list was thinned out, with hits kept by preference.
# HT1080 IDH1KD tx = kills HT-1080 cells with IDH1 knockdown | hit rate 2% among 360,000 | Potency, µM (highest dose often 46.1 µM), hits mostly cytotoxic | HT-1080 IDH1 knockdown viability, ATP luminescence, 48 h | AID 686971
#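 CellTiter-Glo luminescence after 48 h compound exposure at 37 degrees C of IDH1-knockdown HT-1080 cells in 5% FBS RPMI. %Activity scaled between DMSO wells and cell-free media wells, with curves fitted and assigned curve classes.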
# ALOX12 inh = inhibitors of human 12S-lipoxygenase ALOX12; P18054; purified 12hLO, xylenol orange hydroperoxide absorbance; Potency, µM (titrated, usually from 108 µM), usual class: inhibitors; hit rate 1.1% among 580,000
# Target sequence (P18054 whole entry, looked up): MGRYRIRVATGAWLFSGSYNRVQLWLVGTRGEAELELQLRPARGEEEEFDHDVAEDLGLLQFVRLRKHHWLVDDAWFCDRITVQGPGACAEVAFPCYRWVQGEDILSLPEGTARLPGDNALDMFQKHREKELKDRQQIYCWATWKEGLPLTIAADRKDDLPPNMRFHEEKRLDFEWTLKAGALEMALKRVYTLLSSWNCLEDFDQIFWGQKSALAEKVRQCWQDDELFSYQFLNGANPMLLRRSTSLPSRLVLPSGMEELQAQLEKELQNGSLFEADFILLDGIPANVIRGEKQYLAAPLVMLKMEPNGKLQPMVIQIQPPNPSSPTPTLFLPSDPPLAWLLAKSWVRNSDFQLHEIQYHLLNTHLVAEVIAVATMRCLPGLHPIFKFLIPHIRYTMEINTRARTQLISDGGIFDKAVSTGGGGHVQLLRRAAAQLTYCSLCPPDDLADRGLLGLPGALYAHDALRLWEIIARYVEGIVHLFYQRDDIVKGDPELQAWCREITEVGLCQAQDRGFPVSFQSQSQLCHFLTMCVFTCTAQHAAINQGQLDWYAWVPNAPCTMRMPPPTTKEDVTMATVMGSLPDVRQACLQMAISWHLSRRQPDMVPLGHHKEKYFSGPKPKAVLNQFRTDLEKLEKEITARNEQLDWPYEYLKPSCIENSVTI
#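 Purified human 12hLO (150 nM final) in 25 mM Hepes, 0.01% Triton X-100, pH 7.0 was preincubated 15 min at room temperature with compound. Then 40 uM arachidonic acid was added, 30 min. Hydroperoxide was read by Fe-XO absorbance ratio 573/405 nm.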
# TDP1 cell CPT = growth inhibition of DT40 Tdp1-/-;hTDP1 cells with camptothecin (screen for TDP1 inhibitors) | Potency, µM (titrated, usually from 46.2 µM), usual class: inhibitors | chicken DT40 Tdp1-/-;hTDP1 cells + 20 nM CPT, ATP luminescence, 48 h | AID 686979 | hit rate 12% among 420,000; further: nearly all actives have a fitted effect of over 55% in size
#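 Cell growth measured by CellTiter-Glo luminescence after a minimum 48 h, 37 C compound exposure with 20 nM CPT in Tdp1-knockout DT40 cells stably expressing hTDP1, seeded 400/well; qHTS titration format.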
# HT1080-NT tox = kills 2HG-producing HT-1080-NT fibrosarcoma cells; HT-1080-NT fibrosarcoma viability, CellTiter-Glo ATP luminescence, 48 h; Potency, µM (highest dose often 46.1 µM), usual class: cytotoxic; hit rate 1.6% among 360,000;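 further: NT is the 2HG producing partner of a matched IDH1 knockdown line; nearly all actives have a fitted effect of over 55% in size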
#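 HT-1080-NT; 750 cells/well; 5% FBS RPMI; 48 h compound, 37 degrees C; CellTiter-Glo luminescence; curve fitting and curve-class assignment.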
# TDP1 cell noCPT = qHTS for Inhibitors of human tyrosyl-DNA phosphodiesterase 1 (TDP1): qHTS in cells in absence of CPT; hit rate 15% among 420,000; Potency, µM (series often up to 46.2 µM), most hits filed as inhibitors; DT40 Tdp1-/- hTDP1 cells, no CPT, ATP luminescence, 48 h; further: nearly all actives have a fitted effect of over 55% in size
#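 Camptothecin absent (DMSO only). Human TDP1-complemented DT40 knockout cells, 400 cells/well, 37 °C for minimum 48 hr; ATP measured via CellTiter-Glo, 30 min dark incubation, luminescence.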
# IL1B secr inh = blocks inflammasome-driven IL-1 beta release; THP-1 LPS/ATP IL-1B secretion, AlphaLISA, 16 h; active compounds read low; activity change, % at 57.5 µM; hit rate 4.7% among 360,000; AID 743279; in the data active means activity change below about -50%; inconclusive means mostly about -30% to -49%
#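 Secreted IL-1B measured by AlphaLISA bead assay after 16 h compound exposure of THP-1 cells; compounds (final up to 57.5 uM) added 1 h before LPS (250 ng/mL) and ATP (1.25 mM) stimulation; lower signal means less secretion.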
# Numbers stand for hits; n = inactive; u = inconclusive; x = not tested or not shown; ! = not active in a repeat; [ ] = another dose, or the depositor's remark. Unless noted, the call rests on the fitted dose curve; in most records, active means well fitted curve in the direction sought with a large enough effect; inconclusive means small, poorly fitted or top-dose-only effect, or another doubt; inactive means no such curve, though single readings can be large; an effect the other way counts as inactive or inconclusive.
SMILES,HT1080 IDH1KD tx,ALOX12 inh,TDP1 cell CPT,HT1080-NT tox,TDP1 cell noCPT,IL1B secr inh
O=C(Nc1cc[c]([Sb](=[O])([OH])[OH])cc1)c1ccccc1,x,x,n,x,n,x
Cc1cc(C=C2C(=O)N(C)C(=S)N(C)C2=O)c(C)n1-c1cccnc1,n,u,u,n,u,-68
CC/C(=N\Nc1cccc2ccccc12)c1c(O)[nH]c(=O)[nH]c1=O,n,u,5.2µM,n,5.8µM,n
CC1=C2CCC3C(CCC4=CC(=O)CCC43C)C2CC1 (configuration not stated),n,n,u,n,29µM,n
COC(=O)C1=C(c2ccccc2OCc2ccccc2)C[C@@H]2CC[C@H]1N2C(=O)NCCN1CCOCC1,n,n,n,n,n,n
O=C(NCc1ccccc1)N1CCc2c(sc3c2CCCC3)C1c1ccccc1 (configuration not stated),x,n,u,x,16µM,x
CN(CCc1ccccn1)C[C@H]1CN2CC[C@H]1C[C@@H]2CNC(=O)c1ccc(C(F)(F)F)cc1,x,n,x,x,x,x
O=C1OCCC1Sc1ncccc1Cl (configuration not stated),x,n,x,x,x,x
Cc1cccc(/C(N)=N/OC(=O)N2CCOCC2)c1,11.2µM,n,16.4µM,u,18.4µM,n
CC(=O)Nc1ccc(OCC(O)Cn2c3ccccc3c3ccccc32)c(C)c1 (configuration not stated),u,n,u,u,18.4µM,-59.9
Cc1ccc(C)c(NC(=O)Cn2nc(C)c3nn(-c4ccc(Cl)cc4)c(C)c3c2=O)c1,x,u,23.1µM,x,18.4µM,x
COc1ccccc1N1CCN(S(=O)(=O)c2c(C)ccc3nsnc23)CC1,u,n,n,n,u,n
O=C(NC1CCCCC1)[C@H]1CN2CC[C@H]1C[C@@H]2Cn1cc(C2(O)CCCC2)nn1,x,n,x,x,x,x
COc1ccc(-c2cn(C[C@H]3CC4CCN3C[C@@H]4C(=O)NCCNC(C)=O)nn2)cc1 (some centres not stated),x,n,x,x,x,x
COc1cc2c(cc1O)[C@@H]1Cc3ccc(OC)c(O)c3CN1CC2,2.59µM,n,4.61µM,2.59µM,4.11µM,n
COc1cccc(NC(=O)C2CCN(S(=O)(=O)c3cc(-c4noc(C)n4)ccc3C)CC2)c1,x,n,18µM,x,18µM,x
N#Cc1cnn2c(C(F)F)cc(-c3ccc(F)cc3)nc12,x,n,x,x,x,x
Cc1nn(-c2ncnc3nc[nH]c23)c2c1C(c1c(Cl)cccc1Cl)SCC(=O)N2 (configuration not stated),x,n,x,x,x,x
COc1ccccc1-c1cc([C@H]2CN3CC[C@H]2C[C@@H]3CNS(=O)(=O)c2cccs2)n(C)n1,x,n,x,x,x,x
O=c1ccc(-c2ccccc2F)c2n1C[C@H]1C[C@@H]2CN(S(=O)(=O)c2ccccc2)C1,x,n,x,x,x,x
C=C(C)[C@@]12OC3(c4ccccc4)O[C@@H]1C1[C@@H]4O[C@]4(CO)[C@@H](O)[C@]4(O)C(=O)C(C)=C[C@H]4[C@@]1(O3)[C@H](C)[C@H]2OC(=O)/C=C/C=C/c1ccccc1 (some centres not stated),u,x,16µM,u,3.3µM,n
CC(C)C(NC(=O)C(C(C)C)N(C)C)C(=O)N(C)C(C(=O)N1CCCC1C(=O)N1CCCC1C(=O)NCc1ccccc1)C(C)C (configuration not stated),u,u,0.033µM,0.21µM,0.052µM,n
O=C(CCC1CCN(Cc2ccccc2)CC1)c1ccc2c(c1)NCCCC2,x,n[22.9 µM],u,x,12µM,x
OCC1CN(c2ccncn2)CC12CCNCC2 (configuration not stated),x,n,x,x,x,x
COC(=O)c1c(-c2ccc(Cl)cc2)noc1N1CCN(c2ccc(C(C)=O)cc2)CC1,x,n,u,x,21µM,x
SMILES,HT1080 IDH1KD tx,ALOX12 inh,TDP1 cell CPT,HT1080-NT tox,TDP1 cell noCPT,IL1B secr inh
COC[C@H]1OC(=O)c2coc3c2[C@@]1(C)C1=C(C3=O)[C@H]2CCC(=O)[C@@]2(C)C[C@H]1OC(C)=O,x,x,9.44µM,x,u,x
O=C(Cc1ccc(CO)cc1)N1CCN(Cc2cn[nH]n2)CC(O)C1 (configuration not stated),x,n,x,x,x,x
COc1ccc(-c2cn(C[C@H]3C[C@@H]4CCN3C[C@@H]4C(=O)NC(C)C)nn2)cc1,x,n,x,x,x,x
CCOc1c(Cl)cc(CNC(C)C(O)c2ccccc2)cc1OC (configuration not stated),n,n,n,n,n,n
O=c1[nH]c(=O)n(-c2ccc(F)cc2)c(O)c1/C=C1\C=Nc2ccccc21,n,n,n,n,n,n
CN1C(=O)/C(=C\c2ccc(Br)s2)C(=O)NC1=S,n,u,u,n,16µM,-99
COC[C@H]1C[C@@H](NC2CCOCC2)[C@H](O)[C@@H]1O,x,n,x,x,x,x
C[n+]1ccc(-c2ccncc2)cc1,n,12.6µM,n,n,n,n
c1cncc(CN2CCNCC2)c1,x,n,x,x,x,x
Cc1c(C=O)c2ccccc2n1Cc1ccccc1,n,n,n,n,n,n
c1ccc(Nc2ccc3ccccc3c2)cc1,n,n,u,n,u,n
CC1=CC(=O)C2=C(C)C[C@H](O)[C@@H]3[C@H](OC(=O)[C@H]3C)[C@@H]12,n,n,n,n,n,-79.2
CN(C)C(=O)Oc1ccc(OC(=O)N(C)C)cc1,n,n,n,n,n,n
CC(=O)C1C(N2CC2)CC2C3CCC4=CC(=O)CCC4(C)C3CCC21C (configuration not stated),n,n,7.3µM,n,12µM,-61
C1=C2CCCN[C@H]2[C@@H]2C[C@H]1[C@@H]1CCCCN1C2,x,n,x,x,x,x
O=C(Cc1ccc(Cl)cc1)N1Cc2ccccc2CC2(CCCN2CC2CCNC2)C1 (configuration not stated),x,n[6.33 µM],x,x,x,x
COc1cc(C2SCC(=O)Nc3c2c(C)nn3-c2ccccc2)cc(OC)c1OC (configuration not stated),n,n,n,n,n,n
COc1nc2ccccc2nc1N1CC1,n,u,0.92µM,n,1.64µM,n
O=[N+]([O-])c1ccc(NCCOc2ccccc2)c2ncccc12,x,n,x,x,x,x
N#CC(C#N)=NNc1ccc(S(=O)(=O)N2CCCC2)cc1,n,n,u,n,16µM,n
Cc1ccc(Cn2c(SCc3ccc(C(=O)NC4CCCC4)cc3)nc3ccncc32)cc1,x,n,u,x,16µM,x
Cc1nc2ccccc2c(=O)n1-c1nccs1,n,n,n,n,n,n
O=C1NCCN2CC3(CCNCC3)CC12 (configuration not stated),x,n,x,x,x,x
COc1ccc(NC(=O)c2cn(C)c3ccccc23)c(OC)c1,x,n,x,x,x,x

# Screening results (PubChem BioAssay)
